The record followed here is PubChem BioAssay AID1918990 (ICCB-Longwood Screening Facility, Harvard Medical School, 2023).

Out of some 29,000 compounds screened, about 85 (0.3%) were called active. The list comes from a sample in which actives are over-represented; it also holds similar structures and randomly drawn compounds. Values without a mark were called inactive.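 How the source made its calls: active means replicate mean overnight rise in green fluorescent reporter signal, 3 or more SD over negative controls; inactive means the rest.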

The assay in a line: activators of Burkholderia fixLJ two-component system, primary screen, B. multivorans, GFP reporter (AID 1918990). The conditions noted are these: B. multivorans fixK-promoter GFP reporter, 18 h; active compounds read high.
On to `COCCNC(=O)c1cc(-c2cccc(Cl)c2)on1`, for which the z-score was 1.09. As to `Cc1ccc(C(=O)Nc2ccc3[nH]c(=O)c(=O)[nH]c3c2)cc1`, the z-score is -0.29. `COc1cccc(OCCn2c(-c3ccc(Br)cc3)nc3ccccc3c2=O)c1`: the z-score was -1.26. Turning to `C=CCCC(=O)N1CCC[C@]2(C1)CN(C(=O)c1ccccc1CC)CCC2O` (some centres undefined), the z-score was -0.53. `Cc1nc2nc(SCC(=O)N(Cc3ccccc3)C(C)C)nn2c(C)c1Cc1ccccc1Cl`: the z-score was -2.35. Consider `Cc1cccc2nc(-c3ccc(Cl)s3)c(Nc3ccc4c(c3)OCCO4)n12`, for which the z-score is 0.38.

Take `COc1ccc(-c2noc(CCC(=O)N(C)c3ccccc3C)n2)cc1`: the z-score is -1.83. For the molecule `COc1ccccc1Nc1cc(C(=O)NCCCN(C)C2CCCCC2)c2ccccc2n1`, the z-score was -0.07. Turning to `COc1ccc(CCNCc2c(C(=O)O)c(C)n(Cc3cccc(C)c3)c2C)cc1OC`, the z-score was -1.27. Regarding `COc1ccc(C(=O)Nc2onc3c2CCCC3)cc1`, the z-score was -2.06. For `COc1ccc(CNC(=O)c2cc3c(s2)-c2ccccc2OC3)cc1`, the z-score is 0.73. `CC(Cn1cccn1)NC1CCN(C(=O)c2cccnc2)CC1` (centres undefined): the z-score is -2. For `CCc1ccc(CN(Cc2ccco2)C(=O)c2ccccc2Cl)cc1`, the z-score is 1.11. With `Cc1nn(C)c2c1C(NC(=O)c1cc(CC(C)C)on1)CCC2` (centres undefined), the z-score is -0.15.

For `CCOc1ccc(S(=O)(=O)N(CC(=O)NCCSCc2ccc(C)cc2)c2ccccc2)cc1`, the z-score was -1.04. `Cc1cc(C(=O)NCCCc2nnc3ccccn23)nc(C)n1`: the z-score is -0.17.

Take `CCOC(=O)c1cc2c(=O)n3ccccc3nc2n(CCCOC)c1=NC(=O)C(C)(C)Oc1ccc(Cl)cc1`: the z-score is -0.51. With `Cc1ccc(OCC(=O)NC(c2ccc3c(c2)CCO3)C2CC(O)C2)cc1` (centres undefined) the figure was 0.72; with `Cc1nc(C2CCN(S(=O)(=O)CCC3CCS(=O)(=O)C3)CC2)no1` (centres undefined), 0.66; with `COc1ccc(NC(=O)CNC(=O)Cn2ccc3ccccc3c2=O)c(OC)c1`, -2.14.

Consider `Cn1c(=O)c2c(nc(SCC(=O)Nc3ccc(F)cc3)n2Cc2ccc(Cl)cc2)n(C)c1=O`, for which the z-score is -2.04.

Turning to `Cc1cc(C)nc(CCNC(=O)N(Cc2ccncc2)CC2CCC(=O)N2)n1` (centres undefined), the z-score is 0.83. In the case of `CC(C)(C)C(Cn1ccnc1)NC(=O)C=Cc1cc(CO)cs1` (centres undefined), the z-score is 0.54. Consider `Cc1ccc(Cl)cc1NC(=O)CCS(=O)(=O)c1ccc(Br)s1`, for which the z-score was -1.34.

On to `COc1cccc2c1C1(CCN(C(=O)c3ccccn3)CC1)OCC2`, for which the z-score was 0.69. With `CCOC(=O)c1ccc(NC(=O)CC2C(=O)N(c3cccc(OC)c3)C(=O)N2C2CCCCC2)cc1` (centres undefined) the figure was -0.28. `COc1ccc(NC(=O)CSc2nc3ncccc3[nH]2)c(OC)c1`: the z-score is 1.38.

As to `COc1cc2nc(NCC(C)c3ccccc3)n3nc(-c4ccccc4)nc3c2cc1OC` (centres undefined), the z-score is -0.67. With `COc1ccc(CNC(=O)c2cc3c(=O)[nH]c4ccc(C)cc4c3s2)c(OC)c1`, the z-score is -1.16.

Consider `CN(Cc1ccccc1)C(=O)c1cc2c(=O)n(C)c3ccccc3c2s1`, for which the z-score is 0.14. As for `CCc1ccccc1N1CC(c2nc3ccccc3n2CCCCOc2ccccc2)CC1=O` (centres undefined), the z-score is 5.94 (active). Turning to `Cn1nnnc1SCCNCc1ccc(Cl)c(Cl)c1`, the z-score is -2.02. With `COc1ccc(NC(=O)CCN2CCN(CCO)CC2)cc1`, the z-score is -3.11. The same measure for `Cc1ccc(CN(C)S(=O)(=O)c2c(Cl)nc3sccn23)o1`: 1.01; for `O=C1N(Cc2ccccc2)c2ccc(Cl)cc2C1(O)c1c[nH]c2ccccc12` (centres undefined): -2.44. In the case of `Cc1ccc(C)c(Nc2nnc(-c3ccc(C)c(S(=O)(=O)N4CCCCC4)c3)c3ccccc23)c1`, the z-score was -0.47. The same measure for `CCCSc1ncc(Cl)c(C(=O)Nc2c(C(=O)Nc3ccccc3)oc3ccccc23)n1`: -0.41; for `COc1cc(C2c3c(oc4ccccc4c3=O)C(=O)N2c2nc(C)c(C)s2)ccc1O` (centres undefined): -1; for `CCCS(=O)(=O)c1c(Nc2ccccc2C)sc(C(=O)c2ccccc2)c1N`: 0.44. The same measure for `CCOc1ccccc1C(=O)NC1(C(F)(F)F)NC(=O)N(CCc2ccc(OC)c(OC)c2)C1=O` (centres undefined): -3.27; for `CCCn1nccc1S(=O)(=O)NCc1csc(-c2cnccn2)n1`: -1.08. As for `CCC(=O)N1CCc2cc(S(=O)(=O)NC(Cc3ccccc3)C(=O)NCc3ccccc3)ccc21` (centres undefined), the z-score was -1.81. With `CN(Cc1cnn(-c2ccc(F)cc2)c1)C(=O)C(C)(C)N1CCOCC1` the figure was -1.96; with `CCCOc1ccc(C2c3c(-c4ccccc4O)n[nH]c3C(=O)N2Cc2cccnc2)cc1` (centres undefined), -1.98.

As to `Cc1ccc(-c2nc3cccc(C)n3c2Nc2ccc3c(c2)OCCO3)cc1`, the z-score is 0.46. `COc1ncccc1NC(=O)NCc1nncn1C1CCCCC1`: the z-score was 0.26. As to `CNC(=O)c1cccc(NC(=O)CCCc2cccs2)c1C`, the z-score was -1.26.

`CC(NC(=O)CCN1CCN(C)CC1)c1cnn(-c2ccccc2)c1` (centres undefined): the z-score was 0.09. For `CC(Sc1oc(-c2ccco2)nc1S(=O)(=O)c1ccc(Br)cc1)c1ccccc1` (centres undefined), the z-score is -1.12.

`COC(=O)c1ccc(C2C(C(=O)Nc3ccccc3)=C(C)Nc3nc4ccccc4n32)cc1` (centres undefined): the z-score was -1.77. With `Cc1ccc(C(=O)Nc2ccccc2F)cc1S(=O)(=O)N1CCOCC1`, the z-score is -1.43. With `COc1ccc(OC)c(-c2nc(CN3CCNC(=O)CC3)c(C)o2)c1`, the z-score is -1.03. As to `CCC(=O)N1CCc2cc(Br)cc(S(=O)(=O)CCC(=O)NCc3ccccc3OC)c21`, the z-score was -0.86. For `COc1ccc(N(C)C(=O)C2CCN(S(=O)(=O)c3cc(Br)cc4c3N(C(C)=O)CC4)CC2)cc1`, the z-score was -1.87.

Turning to `COc1cc(C(=O)N2CCC(O)(c3ccc(C)cn3)CC2)nc(OC)n1`, the z-score is -2.73. Regarding `O=C(NC1CCCCC1)c1ccc2c(c1)N(Cc1ccc(Cl)cc1)C(=O)c1ccccc1S2=O` (centres undefined), the z-score was 0.06. Take `CSc1ncc(Cl)c(C(=O)Nc2ccc(S(=O)(=O)N3CCCC(C)C3)cc2)n1` (centres undefined): the z-score was 0. `CCOc1ccc(-c2n[nH]c3c2C(c2ccccc2OC)N(c2ccc(Br)cc2)C3=O)cc1` (centres undefined): the z-score is -0.62. Regarding `Cc1cc(C)cc(NS(=O)(=O)c2ccc3[nH]cc(C(=O)N4CCCCC4)c(=O)c3c2)c1`, the z-score is -1.09. The same measure for `Cc1cc(C(=O)NCc2nc(N)n[nH]2)c2c(C)nn(C)c2n1`: 0.15; for `O=C1CC(c2nnc(Cc3ccc(Cl)cc3)o2)CN1c1ccccc1` (centres undefined): 0.07.

`Cc1nc(N)ncc1C(=O)N(C)Cc1cn[nH]c1-c1ccccc1`: the z-score is -0.18. For `CCc1ccccc1NC(=O)N1CCC2(CC1)Oc1ccccc1C(=O)N2Cc1ccccc1F`, the z-score was -0.81. `O=C1CCC2(CCCN(C(=O)c3n[nH]c4c3CCCC4)C2)CN1CC1CC1` (centres undefined): the z-score is -0.52. For `CCOc1ccc(-c2cc3nc(C4CCN(C(=O)OC(C)(C)C)CC4)c(C(=O)Nc4cccc(CC)c4)cn3n2)cc1`, the z-score is -0.21. As for `COc1ccc2c(c1)c(=O)c(S(=O)(=O)c1ccc(F)cc1)cn2CC(=O)Nc1ccc(C)cc1C`, the z-score is -1.75. For `COC(=O)c1ccccc1NS(=O)(=O)c1ccc2c(c1)CCCN2C(C)=O`, the z-score was -1.34. Turning to `COc1ccc(NC(=O)c2cnc(Nc3ccc(C)c(Cl)c3)c3ccccc23)cc1OC`, the z-score is 0.07. With `CC(C)Sc1nnc(NC(=O)c2ccccc2-n2cnnc2)s1` the figure was -0.42. Turning to `CN1CCN(CC2(CNC(=O)CN(C)Cc3cccnc3)CC2)CC1`, the z-score is -0.08. With `COc1ccc(Cl)cc1NC(=O)NCC1CCN(Cc2ccccc2F)CC1`, the z-score was -7.23. Take `Cc1nc2c(-c3ccccc3)c(C)nn2c(C)c1CCC(=O)NCCc1ccccc1`: the z-score was -0.95.

As to `CCc1cc2c(cc(C(=O)OC)n2Cc2nc(-c3ccc(C)cc3)oc2C)s1`, the z-score is -0.09. Take `COc1ccccc1C1C(C(=O)N2CCCCC2)=C(C)Nc2nc3ccccc3n21` (centres undefined): the z-score is -0.33.

For `Cc1ccc(Nc2c(-c3ccc(C)cc3)nc3cnccn23)cc1`, the z-score is -1.25. As for `CN(CC(=O)Nc1cccc(C(F)(F)F)c1)S(=O)(=O)c1cccs1`, the z-score was -1.64. With `CCCc1noc(C2CCC(=O)N(Cc3ccc(Cl)cc3)C2)n1` (centres undefined) the figure was -0.44. Turning to `COc1ccc(CNc2nc(-c3ccccc3)nn2C(=O)c2ccccc2OC)cc1`, the z-score is 0.5. For the molecule `CCCc1cc(CNC(=O)c2ccc3c(c2)OCC(=O)N3)on1`, the z-score is 0.27.

Consider `Cc1cc(OCC(=O)Nc2ncn[nH]2)c(C)c(C)c1Br`, for which the z-score was 0.56. Turning to `O=C(CSc1nc(-c2cccc(F)c2)[nH]c1-c1ccccc1)Nc1ccc2c(c1)OCO2`, the z-score was -0.24. In the case of `CCn1c(C(=O)Nc2cc(Cl)ccc2C)cc2sc(Cl)cc21`, the z-score was -0.88. In the case of `Cc1c(CNC(C)c2ccccc2)c(C(=O)O)c(C)n1Cc1c(F)cccc1Cl` (centres undefined), the z-score was -2.09. Consider `COc1cc(NC(=O)CCNC(=O)Cn2ccc3ccccc3c2=O)cc(OC)c1OC`, for which the z-score was 0.24.

On to `Cc1ccc2nc(-c3ccc(O)cc3)c(Nc3ccc4c(c3)OCO4)n2c1`, for which the z-score was 0.53. `Cc1ccc(S(=O)(=O)N2CCCC(C(=O)CCc3ccccc3)C2)s1` (centres undefined): the z-score was -1.15. For the molecule `CCCCNC(=O)c1ccc2c(c1)NC(=O)C(C(C)C)N2` (centres undefined), the z-score is 0.08. With `Cc1ccc(-c2nc(S(=O)(=O)c3ccc(C)cc3)c(N3CCCCCC3)o2)cc1`, the z-score was -0.18. Turning to `O=C(CSc1ccncc1)NC1CCOCC1Oc1cccc(F)c1` (centres undefined), the z-score is -0.58.
